The nature of assay [1]: ATG_PBREM_CIS: Attagene CIS-FACTORIAL HepG2 Assay for human Phenobarbital-responsive Enhancer Module (PBREM) (AID 2282955). The note with it: HepG2 PBREM cis-reporter, Attagene multiplexed transcription; actives raise or lower the signal. In short, it runs like this:
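Readout: reporter mRNA, fluorescent RT-PCR fragments separated by capillary electrophoresis. System: HepG2 transiently transfected with cis-regulated reporter units. Exposure: 24 h. Analysis: bidirectional, DMSO baseline.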

Assay [2] has as its target Paired box protein Pax-6 (Homo sapiens) (UniProt P26367). Kind of assay: ATG_Pax6_CIS: Attagene CIS-FACTORIAL HepG2 Assay for human Paired Box 6 (PAX6) (AID 2282956). To be noted: HepG2 CIS-FACTORIAL PAX6 reporter transcription, RNA readout; actives raise or lower the signal. Summed up:
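DMSO-referenced bidirectional fits of reporter mRNA fluorescence; HepG2 with transient cis-promoter MRTUs, 24 h post-dose, RT-PCR plus capillary electrophoresis detection.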

A short description of assay [3]: ATG_PXRE_CIS: Attagene CIS-FACTORIAL HepG2 Assay for human Pregnane X Receptor Element (PXRE) (AID 2282957). To be noted: HepG2 Attagene CIS-FACTORIAL PXRE reporter, mRNA; actives raise or lower the signal. Summed up:
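Bidirectional activity, baselined to DMSO, derived from reporter mRNA fluorescence (RT-PCR plus capillary electrophoresis) in HepG2 cells bearing cis-promoter reporter units, 24 h exposure.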

A short description of assay [4]: ATG_PPRE_CIS: Attagene CIS-FACTORIAL HepG2 Assay for human Peroxisome Proliferator-activated Response Element (PPRE) (AID 2282958). To be noted: HepG2 PPRE cis-element reporter, Attagene transcription factor profiling; actives raise or lower the signal. In short, it runs like this:
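After human HepG2 hepatoma cells were transiently transfected with cis-promoter reporter constructs, they were exposed to test chemicals for 24 hours. Reporter RNA was then reverse-transcribed, PCR-amplified, FAM-labeled, HpaI-digested and quantified by capillary electrophoresis.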

Assay [5] is described as follows: ATG_RORE_CIS: Attagene CIS-FACTORIAL HepG2 Assay for human RAR-related Orphan Receptor Element (RORE) (AID 2282959). To be noted: HepG2 Attagene cis-factorial RORE reporter, mRNA; actives raise or lower the signal. Summed up:
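Measured here: transcript induction of a cis-regulated reporter in HepG2 cells transiently transfected via FuGene 6. After 24 h, RNA was processed by RT-PCR and fluorescent capillary electrophoresis; DMSO defined baseline activity.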

The target of assay [6] is Transcription factor Sp1 (Homo sapiens) (UniProt P08047). Kind of assay: ATG_Sp1_CIS: Attagene CIS-FACTORIAL HepG2 Assay for human Specificity Protein 1 (Sp1) (AID 2282961). To be noted: HepG2 Sp1 cis-reporter transcription, actives raise or lower the signal. In short, it runs like this:
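After transient transfection of HepG2 cells with cis-promoter reporter units and 24 h chemical treatment, reporter transcripts were quantified by RT-PCR and capillary electrophoresis fluorescence. Gain- and loss-of-signal fitted against DMSO.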

A short description of assay [7]: ATG_SREBP_CIS: Attagene CIS-FACTORIAL HepG2 Assay for human Sterol Regulatory Element Binding (SREBP) (AID 2282962). The note with it: HepG2 Attagene cis-factorial SREBP reporter, mRNA; actives raise or lower the signal. Summed up:
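In this cis-format assay, HepG2 liver cells express reporters controlled by promoter elements responsive to native transcription factors. Exposure lasts 24 h; reporter mRNA fluorescence from capillary electrophoresis gives the signal, fitted bidirectionally against DMSO.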

Assay [8] addresses Signal transducer and activator of transcription 3 (Homo sapiens) (UniProt P40763). Kind of assay: ATG_STAT3_CIS: Attagene CIS-FACTORIAL HepG2 Assay for human Signal Transducer and Activator of Transcription 3 (STAT3) (AID 2282963). The note with it: HepG2, Attagene cis-factorial STAT3 reporter transcription; actives raise or lower the signal. Summed up:
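Cis-factorial format: endogenous transcription factors in HepG2 drive transfected reporter units. After 24 h treatment, reporter RNA was reverse-transcribed, amplified, FAM-labelled and HpaI-digested before CE analysis; activity scored in both directions against DMSO.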

Assay [9] is described as follows: ATG_TA_CIS: Attagene CIS-FACTORIAL HepG2 Assay for human TA Basal Promoter (AID 2282964). The note with it: HepG2 Attagene CIS-factorial TA basal promoter reporter; actives raise or lower the signal. In short, it runs like this:
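Cis-factorial format in HepG2: reporters report endogenous factors, not chimeric Gal4 fusions. After 24 h treatment, reporter transcripts were measured by RT-PCR-capillary electrophoresis fluorescence, analysed bidirectionally versus DMSO.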

Assay [10] in a line: ATG_TCF_b_cat_CIS: Attagene CIS-FACTORIAL HepG2 Assay for human T-Cell-Factor with beta-catenin (TCF/b-cat) (AID 2282965). The note with it: HepG2 TCF/beta-catenin cis-reporter transcription, actives raise or lower the signal. Summed up: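 Endogenous transcription factor activity is captured through cis-promoter reporter constructs transiently introduced into human HepG2 liver cells. Induced reporter mRNA is measured after 24 h and fitted bidirectionally relative to DMSO.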

Assay [11] is described as follows: ATG_TAL_CIS: Attagene CIS-FACTORIAL HepG2 Assay for human TAL Basal Promoter (AID 2282966).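 Note: background control endpoint measuring basal TAL promoter reporter mRNA not a specific factor.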 To be noted: HepG2 Attagene cis-factorial TAL promoter reporter; actives raise or lower the signal. In short, it runs like this:
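Human hepatoma HepG2 cells, transfected with promoter-regulated reporter units, were treated 24 h. Reporter transcript levels, measured through RT-PCR and capillary electrophoresis, were fitted for gain or loss relative to DMSO.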

Assay [12] in a line: ATG_TGFb_CIS: Attagene CIS-FACTORIAL HepG2 Assay for human Transforming Growth Factor (TGF) (AID 2282967). The note with it: HepG2 Attagene CIS TGFb reporter, mRNA transcription; actives raise or lower the signal. In short, it runs like this:
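Multiplexed cis-reporter HepG2 system, 24 h treatment; mRNA induction read by fluorescence after RT-PCR and CE; DMSO negative control, bidirectional curve fitting.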

A short description of assay [13]: ATG_VDRE_CIS: Attagene CIS-FACTORIAL HepG2 Assay for human Vitamin D Receptor Element (VDRE) (AID 2282968). The note with it: HepG2 VDRE cis-reporter transcription, actives raise or lower the signal. Summed up: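 Measures endogenous factor activity through cis-element-driven reporter transcripts in transiently transfected HepG2. Cells are treated 24 h; reporter mRNA is quantified by RT-PCR and capillary electrophoresis; fitting is bidirectional.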

Assay [14] concerns the target Estrogen receptor (Homo sapiens) (UniProt P03372). Kind of assay: ATG_ERa_TRANS: Attagene TRANS-FACTORIAL HepG2 Assay for human Estrogen Receptor alpha (ERa) (AID 2282970; active = hit-call score of the fitted dose curve at least 0.9, where 1 is the maximum). To be noted: HepG2 Attagene TRANS ERa GAL4 reporter, mRNA. In short, it runs like this: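 Signal derives from fluorescence of labelled reporter PCR fragments separated by capillary electrophoresis. HepG2 cells transiently carrying multiple GAL4-UAS reporter units were treated 24 hours, and induction above DMSO baseline was fitted as activity.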

Assay [15] concerns the target X-box-binding protein 1 (Homo sapiens) (UniProt P17861). The experiment in a line: ATG_Xbp1_CIS: Attagene CIS-FACTORIAL HepG2 Assay for human X-box Binding Protein 1 (XBP1) (AID 2282972). To be noted: HepG2 XBP1 cis-element reporter, Attagene multiplex; actives raise or lower the signal. In short, it runs like this:
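Changes in reporter transcript abundance, read by RT-PCR and capillary electrophoresis, reflect endogenous transcription factor activity. Transfected HepG2 cells received compound for 24 hours; DMSO defined baseline for bidirectional analysis.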

Assay [16] in a line: ATG_GAL4_TRANS: Attagene TRANS-FACTORIAL HepG2 Assay for GAL4 (Internal Marker) (AID 2282976; active = hit-call score of the fitted dose curve at least 0.9, where 1 is the maximum). To be noted: HepG2 Attagene TRANS GAL4 internal marker reporter. Summed up:
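Liver HepG2 line bearing multiplexed GAL4-UAS reporter constructs; 24 h chemical treatment. Transcripts were quantified as fluorescent fragments on capillary electrophoresis after RT-PCR and HpaI cut, with activity fitted upward from DMSO.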

Assay [17] in a line: ATG_M_19_TRANS: Attagene TRANS-FACTORIAL HepG2 Assay for M19 Transcription Factor (Internal Marker) (AID 2282974; active = hit-call score of the fitted dose curve at least 0.9, where 1 is the maximum). The note with it: HepG2 Attagene TRANS-FACTORIAL M19 internal marker reporter. Summed up: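 Gain-of-signal in reporter mRNA, relative to DMSO, was scored from capillary electrophoresis fluorescence. HepG2 cells carried transiently transfected multiple reporter transcription units and were incubated with test chemicals for 24 h.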

The nature of assay [18]: ATG_Sox_CIS: Attagene CIS-FACTORIAL HepG2 Assay for human SRY-box transcription factor (SOX) (AID 2282960). To be noted: HepG2 Attagene cis-factorial SOX reporter, mRNA; actives raise or lower the signal. Summed up:
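Using transiently transfected HepG2 cells, reporter transcription driven by cis elements was assessed 24 h after dosing. Signal was fluorescence of capillary-separated RT-PCR products, with DMSO defining baseline activity.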

The target of assay [19] is Nuclear receptor subfamily 1 group I member 3 (Homo sapiens) (UniProt Q14994). Kind of assay: ATG_CAR_TRANS: Attagene TRANS-FACTORIAL HepG2 Assay for human Constitutive Androstane Receptor (CAR) (AID 2282969; active = hit-call score of the fitted dose curve at least 0.9, where 1 is the maximum;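 note: activators raise reporter mRNA above DMSO so AC50 marks induction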). To be noted: HepG2 Attagene TRANS-FACTORIAL CAR reporter. In short, it runs like this:
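Signal is reporter mRNA induction relative to DMSO, measured 24 h after dosing by RT-PCR with fluorescent primer extension and capillary electrophoresis. Human HepG2 liver cells carried transiently transfected chimeric NR-Gal4/GAL4-UAS reporter constructs.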

SMILES strings stand for the structures. Records with an inconclusive call do not appear. Calls of active or inactive are those of the source. Rule for the calls, unless noted: active = hit-call score of the fitted dose curve at least 0.9, where 1 is the maximum; inactive = score below 0.9.

Sequence of Signal transducer and activator of transcription 3 (Homo sapiens) (P40763 whole entry, looked up): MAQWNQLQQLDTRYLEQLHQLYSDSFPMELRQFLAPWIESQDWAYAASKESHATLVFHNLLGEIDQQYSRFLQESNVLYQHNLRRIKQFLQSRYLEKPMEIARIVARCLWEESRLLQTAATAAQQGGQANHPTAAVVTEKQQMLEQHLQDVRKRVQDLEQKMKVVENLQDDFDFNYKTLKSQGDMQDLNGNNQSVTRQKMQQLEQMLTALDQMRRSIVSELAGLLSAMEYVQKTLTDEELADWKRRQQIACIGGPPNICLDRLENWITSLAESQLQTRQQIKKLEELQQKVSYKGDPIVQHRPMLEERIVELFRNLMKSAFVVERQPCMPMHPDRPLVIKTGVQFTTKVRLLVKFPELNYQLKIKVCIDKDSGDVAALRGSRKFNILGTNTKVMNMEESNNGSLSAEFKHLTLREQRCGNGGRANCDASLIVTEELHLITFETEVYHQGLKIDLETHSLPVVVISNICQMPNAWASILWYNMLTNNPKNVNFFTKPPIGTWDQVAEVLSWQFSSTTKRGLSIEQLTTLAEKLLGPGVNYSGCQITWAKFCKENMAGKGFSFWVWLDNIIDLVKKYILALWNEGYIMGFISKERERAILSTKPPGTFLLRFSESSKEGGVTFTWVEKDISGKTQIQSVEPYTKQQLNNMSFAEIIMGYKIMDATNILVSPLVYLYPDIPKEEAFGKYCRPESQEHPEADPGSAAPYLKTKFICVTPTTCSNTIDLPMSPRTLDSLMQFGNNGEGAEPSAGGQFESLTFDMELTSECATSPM
Sequence of Estrogen receptor (Homo sapiens) (P03372 whole entry, looked up, the tested form may be a part): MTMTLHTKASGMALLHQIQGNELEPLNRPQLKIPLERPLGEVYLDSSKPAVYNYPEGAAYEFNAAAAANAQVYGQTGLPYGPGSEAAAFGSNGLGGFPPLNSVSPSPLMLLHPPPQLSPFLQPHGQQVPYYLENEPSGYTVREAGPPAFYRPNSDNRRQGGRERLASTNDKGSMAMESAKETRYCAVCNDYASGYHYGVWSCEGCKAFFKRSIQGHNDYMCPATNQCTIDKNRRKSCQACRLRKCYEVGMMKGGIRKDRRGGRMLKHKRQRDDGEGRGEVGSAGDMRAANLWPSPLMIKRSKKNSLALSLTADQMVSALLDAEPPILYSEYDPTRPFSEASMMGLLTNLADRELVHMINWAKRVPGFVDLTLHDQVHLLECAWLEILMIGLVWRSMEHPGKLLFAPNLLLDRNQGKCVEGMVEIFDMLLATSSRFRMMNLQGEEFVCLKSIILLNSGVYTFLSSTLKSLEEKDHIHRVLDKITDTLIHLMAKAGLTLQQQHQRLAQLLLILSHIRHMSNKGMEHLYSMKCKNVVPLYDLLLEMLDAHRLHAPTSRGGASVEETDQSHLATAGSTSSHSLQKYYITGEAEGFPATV
Sequence of X-box-binding protein 1 (Homo sapiens) (P17861 whole entry, looked up): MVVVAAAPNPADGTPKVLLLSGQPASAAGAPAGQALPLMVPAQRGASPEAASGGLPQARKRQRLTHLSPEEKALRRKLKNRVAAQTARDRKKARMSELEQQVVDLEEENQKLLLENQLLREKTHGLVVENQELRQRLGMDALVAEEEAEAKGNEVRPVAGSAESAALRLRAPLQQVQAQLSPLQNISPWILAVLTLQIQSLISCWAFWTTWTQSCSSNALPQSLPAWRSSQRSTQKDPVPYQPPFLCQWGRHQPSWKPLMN
Sequence of Paired box protein Pax-6 (Homo sapiens) (P26367 whole entry, looked up): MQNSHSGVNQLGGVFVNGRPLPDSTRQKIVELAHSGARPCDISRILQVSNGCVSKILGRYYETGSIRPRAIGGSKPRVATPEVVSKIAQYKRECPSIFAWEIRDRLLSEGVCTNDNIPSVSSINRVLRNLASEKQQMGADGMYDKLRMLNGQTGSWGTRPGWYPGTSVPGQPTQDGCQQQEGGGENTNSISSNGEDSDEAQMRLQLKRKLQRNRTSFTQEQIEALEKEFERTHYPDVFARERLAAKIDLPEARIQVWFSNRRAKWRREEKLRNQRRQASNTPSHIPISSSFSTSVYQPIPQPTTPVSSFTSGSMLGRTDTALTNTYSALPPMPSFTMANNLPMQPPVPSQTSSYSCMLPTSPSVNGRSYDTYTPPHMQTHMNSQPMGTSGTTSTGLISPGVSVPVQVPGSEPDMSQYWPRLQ
Sequence of Transcription factor Sp1 (Homo sapiens) (P08047 whole entry, looked up): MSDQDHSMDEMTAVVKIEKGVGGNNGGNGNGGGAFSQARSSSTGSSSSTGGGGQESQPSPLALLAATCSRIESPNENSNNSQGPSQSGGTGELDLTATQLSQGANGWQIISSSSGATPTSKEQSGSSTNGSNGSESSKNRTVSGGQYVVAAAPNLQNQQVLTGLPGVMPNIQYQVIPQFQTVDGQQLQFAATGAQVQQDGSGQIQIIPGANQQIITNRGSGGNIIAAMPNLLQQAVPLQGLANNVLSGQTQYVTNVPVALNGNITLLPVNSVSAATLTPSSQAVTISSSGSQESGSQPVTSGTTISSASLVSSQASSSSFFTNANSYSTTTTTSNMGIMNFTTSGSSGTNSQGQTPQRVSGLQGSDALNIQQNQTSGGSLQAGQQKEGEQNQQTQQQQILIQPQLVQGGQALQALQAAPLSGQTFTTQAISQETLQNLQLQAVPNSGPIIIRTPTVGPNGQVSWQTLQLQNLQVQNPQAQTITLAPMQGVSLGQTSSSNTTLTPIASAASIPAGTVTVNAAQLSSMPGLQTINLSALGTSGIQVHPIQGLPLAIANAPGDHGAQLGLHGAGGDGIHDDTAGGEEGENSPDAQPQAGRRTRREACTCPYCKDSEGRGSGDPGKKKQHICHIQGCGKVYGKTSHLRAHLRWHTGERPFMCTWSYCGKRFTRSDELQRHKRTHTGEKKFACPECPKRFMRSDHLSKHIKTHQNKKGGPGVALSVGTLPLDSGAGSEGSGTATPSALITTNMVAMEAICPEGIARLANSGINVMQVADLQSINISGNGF
Sequence of Nuclear receptor subfamily 1 group I member 3 (Homo sapiens) (Q14994 whole entry, looked up, the tested form may be a part): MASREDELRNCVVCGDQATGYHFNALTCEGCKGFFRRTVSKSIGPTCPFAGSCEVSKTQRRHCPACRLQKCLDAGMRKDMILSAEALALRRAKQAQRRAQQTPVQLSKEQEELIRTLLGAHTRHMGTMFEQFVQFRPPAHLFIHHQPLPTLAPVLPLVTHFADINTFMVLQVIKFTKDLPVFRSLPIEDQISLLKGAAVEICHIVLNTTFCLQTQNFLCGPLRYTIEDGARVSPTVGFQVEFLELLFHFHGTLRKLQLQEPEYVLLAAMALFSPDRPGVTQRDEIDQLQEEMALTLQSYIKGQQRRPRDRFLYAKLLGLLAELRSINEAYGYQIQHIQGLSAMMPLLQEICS

Turning to `Cc1ccc([N+](=O)[O-])cc1N`, the outcome in assay [1], in [2], in assay [4], in [5], in [6] and in assay [7] was inactive. Also, the molecule was classed as inactive in assay [8], in assay [9], in assay [10], in assay [11], in assay [12] and in assay [13]. The call in assay [14], in assay [15] and in [16] was inactive. In addition, in [3], the AC50 (usually the concentration at which the activity in the assay is half-maximal) is 45.4 µM (active).
As for `CO[Si](C)(C)OC`, the outcome in assay [1], in assay [2], in assay [4], in assay [6], in [7] and in [8] was inactive. The molecule was called inactive in assay [9], in assay [10], in assay [11], in assay [12], in [14] and in [15]. The call in assay [17] and in assay [16] was inactive. Also, the AC50 in assay [3] is 184 µM (active).
As to `C1CNCCN1`, the outcome in [1], in assay [2], in assay [3], in assay [5], in assay [18] and in assay [6] was inactive. The result in assay [7], in assay [8], in [10], in assay [11], in assay [12] and in assay [14] was inactive. The call in assay [15] and in assay [16] was inactive.
Consider `CC(=O)c1ccccc1O`, for which the result in [1], in assay [2], in assay [3], in [5], in [18] and in assay [6] was inactive. The molecule was called inactive in [7], in assay [8], in assay [9], in assay [10], in assay [11] and in assay [13]. Also, the result in assay [14], in assay [15] and in assay [17] was inactive.
`CC(C)CCCCCOC(=O)CS`: the result in [1], in assay [2], in [5], in assay [18], in [6] and in assay [7] was inactive. Also, the result in assay [8], in [9], in assay [10], in assay [11], in assay [12] and in assay [15] was inactive. For the same molecule, the molecule was called inactive in assay [16]. Besides, in assay [3], the AC50 was 11.8 µM (active).
Consider `CCC(C)C(=O)OCCc1ccccc1` (centres undefined), for which the result in assay [1], in assay [2], in [3], in assay [5], in assay [18] and in assay [6] was inactive. For the same molecule, the molecule was classed as inactive in [7], in [8], in [9], in assay [10], in [11] and in assay [12]. In addition, the outcome in assay [14] was inactive.
As to `C=C(C)OC(C)=O`, the result in assay [1], in [2], in assay [3], in [5], in assay [18] and in assay [6] was inactive. For the same molecule, the call in assay [7], in [8], in assay [9], in [10], in [11] and in [12] was inactive. Also, the molecule was classed as inactive in assay [13], in [19], in [14], in assay [17] and in assay [16].

The values above are taken from PubChem BioAssay (EPA / NIEHS).
